Among all 360,000 compounds or so, about 2,300 (0.64%) were called active. Shown is part of a subset that was picked to be rich in actives. Unmarked numbers belong to inactive results.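 The calls were made as follows: active = compounds giving at least 50% protection of heart cells from peroxide-induced death in the single-dose screen, raw or plate-pattern-corrected value; inactive = the rest.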
Test: H9c2 cardiomyocyte survival under peroxide injury – uHTS, H9c2 cells, ATPLite luminescence, primary screen (AID 588492);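 also: 0% = DMSO wells with peroxide and 100% = DMSO wells without peroxide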
Conditions: H9c2 cardiomyocytes, 2 h, at 20 µM, active compounds read high

Row | Structure (SMILES) | protection from H2O2 cell death
1 | Cc1c(CCC(=O)O)c(=O)oc2c(C)c(OCc3ccccc3Cl)ccc12 | 1.3%
2 | CN(C)S(=O)(=O)c1ccc(NC(=O)COC(=O)Cn2[nH]c(=O)c3ccccc3c2=O)cc1 | 72.5% (active)
3 | COC(=O)c1ccc(CSc2nnc(N)s2)o1 | -10.8%
4 | O=C(c1ccc(O)cc1)c1ccc(C(=O)O)c(C(=O)O)c1 | 5.7%
5 | Cc1nccn1-c1ccc(NC(=O)[C@H]2O[C@@H](n3cnc4c(N)ncnc43)[C@H](O)[C@@H]2O)cc1 | 4.5%
6 | Cc1ccc(S(=O)(=O)NCC2CCC(C(=O)N3CCOCC3)CC2)cc1 (stereo not given) | 3.4%
7 | NC(=O)Cn1c(=O)oc2ccccc21 | 6.1%
8 | C[C@@H]1C(c2ccc(F)cc2)=NN(c2ccc(Br)cc2)[C@H]1C(=O)N1CCOC1=O | -1.3%
9 | CC(Nc1ccccc1)c1cccnc1 (stereo not given) | 4.3%
10 | O=C(CN1C(=O)C2C3C=CC(C3)C2C1=O)Nc1nc(-c2ccccn2)cs1 (stereo not given) | 51.3% (active)
11 | CC1(C)Cc2c(C#N)c(SCc3nc4ccccc4[nH]3)nc(N3CCOCC3)c2CO1 | 50.1% (active)
12 | Cc1cc(C)nc(Nc2n[nH]c(-c3ccccc3N)n2)n1 | -9.5%
13 | Cc1ccc2cc(/C=N/NC(=O)[C@@H]3CCCN3)c(Cl)nc2c1 | 14%
14 | Cc1nc(S(=O)(=O)c2ccc(Br)cc2)nc2c1CCC2 | -2.2%
15 | COc1ccc(S(=O)(=O)N(CC(=O)N/N=C/c2ccc(C(=O)O)cc2)Cc2ccccc2)cc1OC | -0.7%
16 | Cc1ccc(Cl)cc1NC(=O)C1CCCN(c2cnccn2)C1 (stereo not given) | 1.6%
17 | CC(C)(C)OC(=O)N1CCN(C(=O)c2[nH]c(C(F)(F)F)nc2-c2ccccc2)CC1 | -1.1%
18 | Cc1ccc(S(=O)(=O)N2CCC(C(=O)N[C@@H](C)C(=O)NCCc3ccccc3)CC2)cc1 | 2%
19 | COc1ccc(-c2ccc(C(=O)NC(C)C)c3occc23)c(C)c1 | 5.9%
20 | COc1ccc(CCNc2cc(C)nc3c(-c4ccc(Cl)cc4)c(C)nn23)cc1OC | 0.4%
21 | O=C(Nc1nnc(-c2ccccc2)o1)c1cccc(S(=O)(=O)N2CCOCC2)c1 | 10.2%
22 | CCOC(=O)N1CCN(C(=O)C2CCN(c3ncnc4c3sc3cccc(F)c34)CC2)CC1 | -28.4%
23 | O=Cc1c(N2CCN(c3cccc(Cl)c3)CC2)nc2ccccn2c1=O | 42.7%

Row | Structure (SMILES) | protection from H2O2 cell death
24 | COc1ccc(NC(=O)c2oc3ccc(S(=O)(=O)N4CCOCC4)cc3c2C)cc1 | 52.7% (active)
25 | Cc1cc(C(=O)OCC(=O)NCc2ccco2)c(C)n1-c1ccccc1 | -1.9%
26 | CCC1(CC)NC(=O)N(CC(=O)OCC(=O)c2cc(C)c(C)cc2C)C1=O | 4.7%
27 | NC(c1ccccc1)c1csc(NC(=O)Nc2cccc(C(F)(F)F)c2)n1 (stereo not given) | -10.6%
28 | O=C(N/N=C/c1cc([N+](=O)[O-])ccc1O)/C(=C\c1cccs1)NC(=O)c1ccccc1 | 54.9% (active)
29 | CC(C)(C)C(=O)Nc1cccc(-c2ccc[nH]2)n1 | 5.3%
30 | COc1cc(C(C)=O)ccc1OC(C)C(=O)Nc1ccc(S(=O)(=O)N2CCCC2)cc1 (stereo not given) | 4.6%
31 | NC(=O)c1ccsc1NC(=O)COC(=O)Cc1n[nH]c(=O)c2ccccc12 | 78.3% (active)
32 | Cc1cccc(N(C(=O)c2csnn2)C(C(=O)NCc2ccccc2)c2ccncc2)c1 (stereo not given) | 2.2%
33 | O=C(NCC(=O)N(Cc1cccs1)C(C(=O)NC1CCCCC1)c1ccco1)c1cccs1 (stereo not given) | 68.2% (active)
34 | CCN(CC)CCCN1C(=O)C(=O)/C(=C(/O)c2c(C)nc3ccccn23)C1c1ccc(C)o1 (stereo not given) | 4.2%
35 | O=C(CN1C(=O)c2cccnc2Oc2ccc(Cl)cc21)Nc1ccc(F)cc1 | 21.7%
36 | CN1CCN(c2ccc(CNS(=O)(=O)c3cccc(F)c3)cc2)CC1 | 7.1%
37 | Cc1[nH]n(-c2cccc(Cl)c2)c(=O)c1/C=N/n1c(C)nc2ccccc2c1=O | 50.4% (active)
38 | N#Cc1ccc(C(c2ccc(C#N)cc2)n2cncn2)cc1 | 2.5%
39 | N#C/C(=C\c1ccc(O)c(O)c1)C(=O)NCc1ccccc1 | 55.9% (active)
40 | O=C(OCCOCn1cc(Br)c(=O)[nH]c1=O)c1ccccc1 | 7.1%
41 | COc1cccc(CNC(=O)C2CC(=O)N(C3CCCCCCC3)C2)c1 (stereo not given) | -0.1%
42 | O=C(Nc1cccc2cccnc12)c1ccc2sc([C@H]3C[C@H](O)[C@@H](CO)O3)nc2c1 | 76.9% (active)
43 | Cc1nc2ccccc2n1CC(=O)N/N=C/c1cccs1 | -3.1%
44 | CCC(CC)C(=O)Nc1c2c(nn1-c1ccc(C)cc1)CS(=O)(=O)C2 | -4.5%
45 | O=C(Nc1ccc(Cl)cc1)c1cccc(OC(=S)N2CCOCC2)c1 | -15.8%
46 | COc1ccc(-n2c(SCC(=O)OC(C)C)nnc2-c2ccccn2)cc1 | 4%

Row | Structure (SMILES) | protection from H2O2 cell death
47 | COC(=O)c1ccc(CSc2ccc3nnc(-c4ccccc4)n3n2)o1 | 80.8% (active)
48 | CN(C(=O)c1ccccn1)c1nnc(-c2ccccn2)s1 | -5.5%
49 | O=C(CSC1=Nc2ccccc2C2=NC(c3ccccc3)C(=O)N12)NCC1CCCO1 (stereo not given) | 29.7%
50 | CCN(CC)CCn1c(/N=C/c2cc(Br)ccc2O)nc2ccccc21 | 32.2%
51 | CCCCNC(=O)C(C)N(CCN(C)C)C(=O)CCCCCN1C(=O)NC(c2ccc(Cl)cc2)C(C(=O)OCc2ccccc2)=C1C (stereo not given) | -27%
52 | CCOc1ccc(OCC)c(NC(=O)CSc2nnc(Cn3cnc4ccccc43)n2C)c1 | -3.2%
53 | COc1cccc(-c2ccc(SCC(=O)N3CCN(c4ccccc4)CC3)nn2)c1 | 53.9% (active)
54 | Nc1c(N(CCO)C(=O)C2CCCCC2)c(=O)[nH]c(=O)n1Cc1ccccc1 | -1.8%
55 | COc1ccc(S(=O)(=O)N2CCN(CC(=O)NCC3(N4CCOCC4)CCCCC3)CC2)cc1 | 3%
56 | COc1ccc(-c2[nH]ncc2CN(C)Cc2cccnc2)c(F)c1 | -2.7%
57 | O=C(NCCc1ccc(Cl)cc1)c1cccc(N2CCCC2=O)c1 | -1.2%
58 | O=[N+]([O-])c1ccc2c(c1)C(N1CCOCC1)/C(=C/C1(O)CCCCC1)O2 (stereo not given) | 1.3%
59 | Cc1cc(C)c2nc(N3CCC(C(=O)NCCN4CCOCC4)CC3)sc2c1 | -1.3%
60 | COc1ccc(-c2nc3n(c2Br)CCC3)cc1 | -13.5%
61 | CC(=O)c1ccc(-c2cnc3c(NC=O)cc(-c4cccc(NS(C)(=O)=O)c4)cn23)cc1 | 64.4% (active)
62 | CCCn1c(SCC(=O)c2ccc3c(c2)OCCO3)nnc1C(C)C | 2.3%
63 | CC(C)[C@@H]1COC(c2cccc(C3=N[C@H](C(C)C)CO3)c2)=N1 | -14.6%
64 | COc1ccc(-c2cc(NC=O)c3ncc(-c4cc(OC)c(OC)c(OC)c4)n3c2)c(OC)c1 | 17.5%
65 | CCOc1ccc(NC(=O)[C@H](C)NC(=O)C2CC(=O)N(c3ccc(OC)cc3)C2)cc1 (stereo not given in full) | -1.8%
66 | CSc1nc(-c2ccccc2)nc(C(Cl)Cl)n1 | -2.9%
67 | CCC(=O)Nc1ccccc1C(=O)N1CCN(Cc2ccccc2)CC1 | 5.1%
68 | O=C(Nc1cccc(-c2nc3ccccc3[nH]2)c1)c1ccc(C(=O)Nc2cccc(-c3nc4ccccc4[nH]3)c2)cc1 | 49.1% (active)
69 | COCCNC(=O)/C(C#N)=C/c1cccc(OCc2ccccc2)c1 | 32.1%

Row | Structure (SMILES) | protection from H2O2 cell death
70 | Cc1cc(-n2nc(C)cc2C)n2ncc(-c3ccccc3)c2n1 | 14.3%
71 | COc1ccc(CCn2c(=N)c(C(=O)NCC3CCCO3)cc3c(=O)n4cccc(C)c4nc32)cc1OC (stereo not given) | 59.6% (active)
72 | CC(=O)Nc1cccc(-c2nc3ccccc3s2)c1C | -3.3%
73 | N#Cc1ccc(OCC(=O)Nc2nc(-c3ccccn3)cs2)cc1 | 69.2% (active)
74 | CCCCCN(C(=O)NC(=O)Nc1ccccc1C)S(C)(=O)=O | -4.1%
75 | CCc1nc2ccc(C(=O)N(C)Cc3ccco3)cn2c1N(C)C(=O)Cc1ccccc1 | -2.1%
76 | CC1(C(=O)NCC2CCOCC2)Cc2c(-c3cccc(C(N)=O)c3)ccnc2O1 (stereo not given) | 9.5%
77 | CC1CCN(S(=O)(=O)c2nnc(NC(=O)COc3ccccc3F)s2)CC1 | -6.3%
78 | Cc1ccc(C)c(NC(=O)COC(=O)c2nn(C)c(=O)c3ccccc23)c1 | 7%
79 | O=C1CCN(Cc2ccc([N+](=O)[O-])cc2)CCN1[C@H](CO)Cc1ccccc1 | 0.1%
80 | O=C1N[C@H](Cc2c[nH]c3ccccc23)COC(=O)[C@H](Cc2ccc(F)cc2)C/C=C\C[C@H]1CC(=O)N(CCO)Cc1ccccc1 | 51.5% (active)
81 | Cc1cc(C)n(C(=O)c2ccc(C)c(S(=O)(=O)N3CCOCC3)c2)n1 | 15.2%
82 | CCOc1ccc(-c2ccc(SCC(=O)N3CCOCC3)nn2)cc1 | -13.9%
83 | Cc1nc(N2CCN(c3ccccn3)CC2)c2c(C)c(C(=O)Nc3ccc(F)c(Cl)c3)sc2n1 | 31.9%
84 | CC(=O)c1cccc(-c2cnc3c(NC=O)cc(-c4ccc(N(C)C)cc4)cn23)c1 | 34.4%
85 | COC(=O)CN(c1cccc(C(C)=O)c1)S(C)(=O)=O | -1%
86 | O=C1N[C@@H](c2ccccc2)COC(=O)[C@H](Cc2ccc(F)cc2)C/C=C\C[C@@H]1CC(=O)N(CCO)Cc1ccccc1 | 8.2%
87 | Cn1c2ccc(F)cc2c2nnc(NN)nc21 | 56.4% (active)
88 | CCN(CC)C(=O)Cn1cc(S(=O)(=O)CC(=O)NCc2ccc3c(c2)OCO3)c2ccccc21 | 2.8%
89 | Cc1nonc1OCCn1nnnc1N | -1.7%
90 | O=C(CSCc1ccccc1Cl)NNC(=O)c1ccccc1 | 1.3%

— PubChem BioAssay AID588492 (Sanford-Burnham Center for Chemical Genomics, 2011)
